# Data as given in PubChem BioAssay (NCI).
# The panel holds about 83,000 compounds, 20% with a hit somewhere; the sample as a whole holds those more often.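 Growth was measured after 48 h exposure to one concentration of compound in 96-well plates. Values under 10 count as active.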 Unmarked numbers belong to inactive results. Activity calls are given as the source filed them.
# Columns and labels:
# Experiment in all cases: NCI-60 one-dose screen, 48 h (100 = growth as untreated, 0 = no growth, -100 = all killed)
# Details in all cases: 10 µM unless noted
# HT29 colon = system: HT29 colon
# SNB-75 CNS = system: SNB-75 CNS
# SNB-19 CNS = system: SNB-19 CNS
# U251 CNS = system: U251 CNS
# PC-3 prostate = system: PC-3 prostate
# SK-MEL-5 melanoma = system: SK-MEL-5 melanoma
# LOX IMVI melanoma = system: LOX IMVI melanoma
# SK-MEL-28 melanoma = system: SK-MEL-28 melanoma
# SN12C renal = system: SN12C renal
# UO-31 renal = system: UO-31 renal
# ACHN renal = system: ACHN renal
# CAKI-1 renal = system: CAKI-1 renal
# A498 renal = system: A498 renal
# CCRF-CEM leukemia = system: CCRF-CEM leukemia
# MOLT-4 leukemia = system: MOLT-4 leukemia
# SR leukemia = system: SR leukemia
# SK-MEL-2 melanoma = system: SK-MEL-2 melanoma
# UACC-62 melanoma = system: UACC-62 melanoma
# EKVX NSCLC = system: EKVX NSCLC
# TK-10 renal = system: TK-10 renal
Structure (SMILES),growth (HT29 colon),growth (SNB-75 CNS),growth (SNB-19 CNS),growth (U251 CNS),growth (PC-3 prostate),growth (SK-MEL-5 melanoma),growth (LOX IMVI melanoma),growth (SK-MEL-28 melanoma),growth (SN12C renal),growth (UO-31 renal),growth (ACHN renal),growth (CAKI-1 renal),growth (A498 renal),growth (CCRF-CEM leukemia),growth (MOLT-4 leukemia),growth (SR leukemia),growth (SK-MEL-2 melanoma),growth (UACC-62 melanoma) [%],growth (EKVX NSCLC),growth (TK-10 renal)
COc1ccc(/C=C(\C#N)c2ccccc2)cc1,85.5%,64.6%,80.8%,81.4%,83.3%,81%,89.7%,90.6%,86.6%,85.6%,97.3%,78.2%,79.4%,93.1%,96.1%,55.7%,–,–,–,–
COc1cc(/C=C/C(=O)c2c(-c3ccc(Cl)cc3)nc3sc(C)nn23)cc(OC)c1OC,86.6%,77.3%,90.8%,76.4%,53.6%,20.9%,61.6%,94%,78.3%,51.2%,73.8%,93.7%,85.5%,32.5%,–,26.1%,44%,–,–,–
Cc1cc(C)c(OC(=O)CSc2nc3ccccc3c(=O)n2CCc2ccccc2)cc1C,99.5%,88.1%,103%,74.1%,66%,108%,–,–,91.8%,63.6%,92%,72.6%,94.5%,–,–,–,112%,77,64.4%,124%
N#Cc1cccc(/C=C(/C(=O)c2ccccc2)c2ccccc2)c1,70.1%,69.4%,83%,60.1%,66.5%,49.3%,14.1%,100%,49.4%,49.3%,45%,55.5%,74.3%,2.7% (active),–,3% (active),34.5%,–,–,–
CC(=O)c1ccc2c3c(n(C)c2c1)CCCC3,92.6%,92.1%,99.6%,102%,100%,102%,–,–,97.2%,112%,105%,102%,-76.1% (active),86.6%,76.5%,92.1%,104%,96.5,88.3%,85.4%
COC(=O)[C@]12CC[C@@H](C)[C@H](C)[C@@H]1C1=CC[C@@H]3[C@@]4(C)C=C(O)C(=O)[C@@]5(C)COC(=C54)C[C@@]3(C)[C@]1(C)CC2,-70.6% (active),12.7%,-26.5% (active),-74.9% (active),-71.2% (active),-98.1% (active),-98.8% (active),-56.9% (active),-29.9% (active),-50.2% (active),-71.7% (active),-45.7% (active),-78% (active),-60.8% (active),-72.1% (active),-68.2% (active),-62.8% (active),–,-56.7% (active),-62.3% (active)
Fc1ccc([C@@H]2CCNC[C@H]2COc2ccc3c(c2)OCO3)cc1,14.9%,57.6%,80.2%,70.3%,53.6%,–,42.9%,94.4%,58.6%,40.4%,67%,67%,86.1%,60.6%,68.3%,–,83.8%,57.5,77.3%,58.4%
Cc1c(C(N)=O)sc2c1c(=O)n(Cc1ccccc1)c1nnc(SCC(=O)Nc3ccc(Cl)cc3)n21,37.1%,-52% (active),58%,20.2%,38.1%,–,41.8%,17.3%,50.8%,75.5%,32.7%,77%,40.1%,–,–,–,0.559% (active),57.6,50.2%,-22.9% (active)
COc1cc(C2=NN(C(C)=O)C(c3ccc(OC(C)=O)cc3OC(C)=O)O2)c(OC(C)=O)c2ccccc12 (stereo unspecified),29.9%,50.4%,36.7%,15.7%,42.9%,7.09% (active),2.78% (active),23.7%,19.1%,5.38% (active),16.3%,8.08% (active),25.2%,-1.14% (active),-2.56% (active),2.88% (active),24.9%,–,–,–
CC1SC(c2c(Cl)cccc2Cl)N(NC(=O)c2[nH]c3ccc(F)cc3c2-c2ccccc2)C1=O (stereo unspecified),34.8%,-53% (active),37.4%,10.7%,32.2%,54.6%,–,71.2%,33.9%,-17.6% (active),34.4%,–,–,56.1%,69.1%,54.8%,72%,74.8,41.8%,21.6%
Nc1ccc(S(=O)(=O)Nc2ncccn2)cc1,105%,102%,105%,106%,97.7%,108%,102%,118%,103%,94.5%,98.6%,103%,113%,101%,106%,103%,106%,–,103%,114%
O=C(/C(=C/c1cccc([N+](=O)[O-])c1)c1ccccc1)c1ccccc1,52.7%,56.8%,77%,56.3%,64%,41.5%,10.7%,92.8%,35.6%,48.8%,40.1%,47.7%,66.2%,1.9% (active),4.09% (active),4.42% (active),28.8%,–,–,–
COc1cc(/C=C/C(=O)Nc2ccc3c(c2)/C(=C\c2cccn2C)C(=O)N3)cc(OC)c1OC,53.9%,9.39% (active),65.3%,52.4%,59.9%,18.2%,41.4%,63.1%,41.2%,28.3%,54.9%,52.1%,46.8%,31.9%,50.8%,16.2%,25.1%,–,–,–
O=C(/C=C/c1ccc(Cl)cc1)c1ccccc1,93.8%,109%,101%,88.2%,97%,93%,81.1%,113%,98%,88.3%,110%,101%,87.5%,87.9%,96.7%,23.1%,102%,–,–,–
Cc1cc(C(=O)O)c(C)cc1C(=O)O,103%,97%,107%,109%,92.3%,99.9%,103%,108%,106%,73.5%,112%,102%,103%,101%,87.7%,105%,104%,–,122%,115%
CC1(C)OC(=O)C(=Cc2ccccc2Br)C(=O)O1,103%,81.8%,94.3%,96.8%,92.5%,97.6%,94.1%,115%,96.6%,92.2%,–,94.8%,105%,98.2%,99.5%,79.7%,97.6%,–,–,–
CCn1c2c(c3ccccc31)SC1c3cccn3CCN1C2=S (stereo unspecified),90.2%,79.6%,95.8%,93.8%,89.1%,–,96.8%,110%,98.3%,84.9%,99.1%,88.3%,115%,81.2%,–,109%,89.9%,81,107%,89%
